Many of the other results were omitted from the sample, so hits are more common in it than they were.
TbREL1 primary = TbREL1 inhibition, primary screen; P86926; TbREL1 RNA ligation, FRET fluorescence; inhibition, % at 9.66 µM; actives 0.49% (n = 89,000); AID 1117264;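 active = inhibition above the mean inhibition across all screened compounds plus 3 SD, cut at about 11% in these data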;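 note: 0% = plate median of test wells and 100% = NSC42067 control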
Target sequence (P86926 whole entry, looked up): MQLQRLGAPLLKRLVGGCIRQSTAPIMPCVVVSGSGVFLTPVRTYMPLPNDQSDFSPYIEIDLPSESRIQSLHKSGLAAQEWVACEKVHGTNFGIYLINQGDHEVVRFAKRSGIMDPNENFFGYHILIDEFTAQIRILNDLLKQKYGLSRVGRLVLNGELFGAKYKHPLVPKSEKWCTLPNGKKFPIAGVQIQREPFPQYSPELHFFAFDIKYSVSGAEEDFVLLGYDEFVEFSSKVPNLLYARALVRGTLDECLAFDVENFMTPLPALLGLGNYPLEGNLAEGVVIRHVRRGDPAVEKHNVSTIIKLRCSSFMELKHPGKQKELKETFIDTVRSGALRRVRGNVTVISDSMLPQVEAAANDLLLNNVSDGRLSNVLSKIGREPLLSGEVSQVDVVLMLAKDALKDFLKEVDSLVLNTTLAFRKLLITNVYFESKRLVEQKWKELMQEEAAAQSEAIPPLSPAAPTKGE
TbREL1 conf = TbREL1 inhibition, confirmation; actives 37% (n = 390); shares compounds with TbREL1 primary; inhibition, % at 9.66 µM; TbREL1 RNA ligation, FRET fluorescence;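 active = mean inhibition across replicates above a set limit taken from the earlier primary screen, cut at about 11% in these data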;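 note: 0% = REL1 with substrate and DMSO and 100% = REL1 plus control inhibitor NSC42067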
Numbers without * were called inactive.

SMILES	TbREL1 primary	others
N#Cc1ccc(S(=O)(=O)N2CCC(C(=O)N3CCN(Cc4ccc5c(c4)OCO5)CC3)CC2)cc1	2.8
Cc1ccc(NC(=O)C2CSC3(C)CCC(=O)N23)cc1S(=O)(=O)N1CCCCCC1 (centres undefined)	-1.3
CCOC(=O)Cc1c(C)nc2cc(-c3ccc(C(C)(C)C)cc3)[nH]n2c1=O	-3.4
O=C(OCc1cn(Cc2cccc(C(F)(F)F)c2)nn1)N1CCOCC1	-1.0
COc1ccc(-c2oc3ncnc(N)c3c2-c2ccccc2)cc1	3.8
CC(CNC(=O)[C@H]1O[C@@H](n2cnc3c(=O)[nH]c(N)nc32)[C@H](O)[C@@H]1O)c1ccccc1 (some centres undefined)	-0.5
COCC(=O)N1C[C@H](C)[C@H](OC)CN(C)C(=O)c2cc(NC(=O)Nc3cccc(F)c3)ccc2OC[C@@H]1C	5.2
O=S(=O)(NC(=NC1CCCCC1)c1ccccc1F)c1ccccc1	-2.1
C[C@@H](CN1C2=NC[C@H](Cc3ccccc3)N2C[C@H]1Cc1ccc(O)cc1)NC(=O)CCC1CCCCC1	9.3
O=C(Nc1cc(C(F)(F)F)cc(C(F)(F)F)c1)[C@H]1O[C@@H](n2ccc(=O)[nH]c2=O)[C@H](O)[C@@H]1O	-0.1
O=Nc1c(O)n(Cc2ccccc2)c2ccccc12	-0.7
O=C(O)CCN1C(=O)/C(=C/c2ccc(F)cc2F)SC1=S	-2.9
CCn1c2ccccc2c2cc(NC(=O)COC(=O)c3ccccc3F)ccc21	4.4
COc1ccc(CC(N)c2csc(NC(=O)Nc3cccc(C(F)(F)F)c3)n2)cc1 (centres undefined)	4.6
COC(=O)[C@@]1(C(C)C)N=C(c2cc(OC)c(OC)c(OC)c2)[C@]2(O1)C(=O)N(Cc1cn(Cc3ccccc3)nn1)c1ccc(F)cc12	2.8
CNc1nc(NCc2ccccc2)c2sccc2n1	5.2
CN(C(=O)CSc1ncnc2sccc12)c1c(N)n(Cc2ccccc2)c(=O)[nH]c1=O	11.6*	TbREL1 conf=2.1
CCC(C)NC(=O)C1CCN(S(=O)(=O)c2ccc3[nH]c(=O)oc3c2)CC1 (centres undefined)	12.0*	TbREL1 conf=24.8*
Cc1ccc([C@H]2C[C@H](O)[C@@H](n3cc(C4CC4)nn3)CN2C(=O)C2CCCCC2)cc1	-0.7
CC1C(c2ccccc2)=Nn2c(=O)n(-c3ccccc3)c(=O)n21 (centres undefined)	2.5
COC(=O)CSc1nnc(-c2cc(-c3ccccc3)n[nH]2)n1N	2.1
Nc1c(C(=O)N2CCOCC2)cnn1Cc1ccccc1	4.1
COC(=O)C1=C(C)N(Cc2ccc(C(F)(F)F)cc2)C(=NCc2ccccc2C(F)(F)F)NC1c1ccc(Cl)cc1 (centres undefined)	11.3*	TbREL1 conf=16.2*
CCOC(=O)C1CCN(C(=O)C(C)(C)NC(=O)Nc2ccc3c(c2)CCC3)CC1	5.1
O=C(Nc1ccc(Br)cc1)O[C@@H]1CC[C@@]23CCCN2C(=O)CCC[C@H]3C1	4.2
SMILES	TbREL1 primary	others
CCCCNCCCOc1cc(Cl)ccc1Cl	-1.5
CSc1ccccc1NC(=O)c1cccs1	4.9
CN(C)CCCN(C(=O)c1ccc(S(=O)(=O)N2CCCCCC2)cc1)c1nc2c(F)cccc2s1	7.9
CCOc1ccc(C=Nn2c(-c3ccc(F)cc3)n[nH]c2=S)cc1	-3.1
Cc1ccc(NS(=O)(=O)c2ccc(C)c(C(=O)NCC(c3ccccc3)N(C)C)c2)cc1 (centres undefined)	-1.7
CN(C)CCCN(C(=O)c1ccc(S(=O)(=O)N(C)C2CCCCC2)cc1)c1nc2ccc(F)cc2s1	11.4*	TbREL1 conf=11.0
CCCOC(=O)c1ccc(O)c(OC)c1	-4.1
C#CCOCCOCCOCCNc1nc(N2CCN(C(=O)[C@H]([C@@H](C)CC)n3cc([C@@H](N)CC(C)C)nn3)CC2)nc(N2CCN(C(=O)[C@H]([C@@H](C)CC)n3cc([C@@H](N)CC(C)C)nn3)CC2)n1	11.1*	TbREL1 conf=9.4
CCOc1ccc(N(CC(=O)Nc2c(C)n(C)n(-c3ccccc3)c2=O)S(=O)(=O)c2cccc3cccnc23)cc1	1.7
CCn1c2ccccc2c2cc(NC(=O)COC(=O)c3cc(Cl)cc(Cl)c3)ccc21	-0.5
O=C(CSc1nc2ccccc2n1CCc1ccccc1)c1ccc(O)c(O)c1	9.1
Cc1c(C(=O)N/N=C/c2ccccc2Cl)[nH][nH]c1=O	3.0
O=C(CN(Cc1ccc(F)cc1)C(=O)CNS(=O)(=O)c1ccc(F)cc1)NCc1ccco1	-3.8
COc1ccccc1CNC(=O)CCC(=O)Nc1nnc(C(C)C)s1	-2.1
NC(=O)[C@H]1CC2(CC(c3cccc(NC(=O)[C@H]4CCC(=O)N4)c3)=NO2)CN1C(=O)c1ccccc1 (some centres undefined)	20.1*	TbREL1 conf=25.7*
NC(Cc1ccc(C(F)(F)F)cc1)c1csc(NC(=O)Nc2ccccc2Cl)n1 (centres undefined)	5.0
Nc1ccc(-c2nc3ccc(N)cc3[nH]2)cc1	18.4*	TbREL1 conf=36.3*
N=c1n(CCO)c2ccccc2n1CCN1CCCCC1	5.5
CC(C)c1cc(C(=O)NCCc2ccccc2)no1	11.4*	TbREL1 conf=1.3
Clc1ccc(-c2cc(-c3nnc4sc(Cc5cccs5)nn34)[nH]n2)cc1	1.1
CCc1ccc2nc(N(CCCN(C)C)C(=O)c3ccc(S(=O)(=O)N4CCCC4)cc3)sc2c1	10.5
CCCCNC(=O)O[C@H]1CC[C@@]23CCCN2C(=O)CCC[C@H]3C1	13.5*	TbREL1 conf=-3.4
O=C(C[n+]1cc2ccccc2c2ccccc21)c1ccccc1	13.1*	TbREL1 conf=9.4
CN(C)CCCN(C(=O)c1ccc(C(=O)c2ccccc2)cc1)c1nc2ccc(F)cc2s1	13.8*	TbREL1 conf=10.0
O=C(Nc1ccc(C(F)(F)F)cc1)OC1CC2CC1[C@H]1CCCCN1[C@H]2Cc1ccccc1 (some centres undefined)	4.8
SMILES	TbREL1 primary	others
c1ccc(-c2cnc(SCCN3CCOCC3)n2CC2CCCO2)cc1 (centres undefined)	15.2*	TbREL1 conf=-0.9
N#C/C(=C\C=C\c1ccccc1)C(=O)N1CCCC1	-0.1
CC(C)C[C@@H]1O[C@H](C(C)C)Cc2[nH][nH]c(=O)c21	-0.5
CC(C)c1ccc(NC(=O)Nc2nc(C(N)CCc3ccccc3)cs2)cc1 (centres undefined)	7.4
COc1ccccc1C(=O)N(Cc1ccccn1)CC1CCCO1 (centres undefined)	6.2
COc1ccc(/C=N/Nc2nc(-c3ccc(Cl)cc3)cc(C(F)(F)F)n2)cc1OC	-2.4
Cc1nnc(SCC(=O)NCCC2=CCCCC2)[nH]c1=O	-0.9
COc1cc(/C=N/NC(=O)c2cccs2)ccc1OCc1ccccc1	0.5
O=S(=O)(Nc1cccc(-c2cn3c(n2)SCC3)c1)c1ccccc1F	-4.2
COc1cc2c(cc1OC)C(c1ccc(-c3ccc(Cl)cc3Cl)o1)=NCC2	5.7
COc1ccc(/C=N/NC(=O)c2cccnc2)cc1	1.5
C#CCOCCOCCOCCNc1nc(N2CCN(C(=O)[C@H](CO)n3cc([C@@H](N)C(C)C)nn3)CC2)nc(N2CCN(C(=O)[C@H](CO)n3cc([C@@H](N)C(C)C)nn3)CC2)n1	1.9
CC(Oc1ccc(F)cc1)C(=O)N(CCC1=CCCCC1)c1c(N)n(Cc2ccccc2)c(=O)[nH]c1=O (centres undefined)	-3.2
CCCCc1ccc2nc(NC(=O)c3cccs3)sc2c1	4.5
Cc1cccc(OCC(O)Cn2c(=N)n(CCN3CCCCC3)c3ccccc32)c1 (centres undefined)	11.9*	TbREL1 conf=7.5
COc1ccc(-c2noc(CNC(=O)c3ccoc3C)n2)cc1	14.8*	TbREL1 conf=1.8
CCCCN1CC[C@@H](C)Oc2cc(Br)ccc2S1(=O)=O	3.5
